Molecules are shown by their SMILES. Values joined by “and” are separate entries in the source; they are usually repeats but may differ in a detail not shown here. Equal values may be shown once. Where a structure was tested more than once in an assay, its records may differ in their call. Active and inactive are the calls of the source. How the source made its calls: active means hit-call score of the fitted dose curve at least 0.9, where 1 is the maximum; inactive means score below 0.9.

The nature of the assay: BSK_4H_Eotaxin3: BioMAP Diversity Plus: 4H Assay for Eotaxin 3 Biomarker Activity (AID 2283000). Conditions: primary human endothelial cells (HUVEC); actives raise or lower the signal. On the procedure: BSK_4H is a cell-based, multiplexed-readout assay that uses umbilical vein endothelium, a human vascular primary cell, with measurements taken at 24 hours after chemical dosing in a 96-well plate.BSK_4H_Eotaxin3 is an assay component measured in the BSK_4H assay. It measures Eotaxin-3 antibody related to regulation of gene expression using ELISA technology.Data from the assay component BSK_4H_Eotaxin3 was analyzed into 1 assay endpoint. This assay endpoint, BSK_4H_Eotaxin3, was analyzed with bidirectional fitting relative to DMSO as the negative control and baseline of activity. Using a type of binding reporter, gain or loss-of-signal activity can be used to understand changes in the signaling as they relate to the gene CCL26. Furthermore, this assay endpoint can be referred to as a primary readout, because this assay has produced multiple assay endpoints where this one serves a signaling function. To generalize the intended target to other relatable targets, this assay endpoint is annotated to the cytokine intended target family, where the subfamily is chemotactic factor.
The levels of cell surface (or secreted, indicated by the prefix "s") biomarker endpoints were measured by ELISA. Overt cytotoxicity to cells in confluent adherent cultures (all systems other than the BT system) was assessed by measuring total protein levels using sulforhodamine B (SRB) staining in parallel cultures at the time of biomarker measurements, indicated as SRB endpoints. For proliferation assays for adherent cell types, individual cell types are cultured at sub-confluence and relative cell numbers quantified by SRB staining at time points optimized for each system (48 h: 3C and CASM3C systems; 72 h: BT and HDF3CGF systems; 96 h: SAg system). SRB was performed by staining cells with 0.1% SRB after fixation with 10% TCA and reading wells at 560 nm.Viability and proliferation of PBMC (T cells) was quantified by Alamar Blue reduction for the SAg and BT systems. For PBMC viability (referred to as PBMC Cytotoxicity within the assay endpoint names), cells were plated (75,000/well in a 96-well plate) and then chemical samples added for 1 h before addition of activators, SEB and TSST-1 (20 ng/mL final concentration each). Cells were incubated for 90 h. Then, Alamar Blue (20 uL/well) (Invitrogen, Cat DAL1100) was added for 6 h, and the plates were read with a fluorescence microplate reader at 546/580 nm (excitation/emission). For PBMC proliferation, cells were plated and activated as above but incubated for only 16 h prior to addition of Alamar Blue. Plates were read after 6 h.
As usually defined, the AC50 is the concentration giving half of the maximal activity seen. On to `CCc1c(Br)c(Br)c(Br)c(Br)c1Br`, for which the concentration at half-maximal activity (AC50) is 20 µM (active).
As to `C=CC/C=C/C/C=C/C/C=C/C`, the result was inactive.
Same read-out and setting: to `FC1CC(F)(F)C(F)(F)C1(F)F` (stereo not given) belongs “inactive”.
On to `O=C(O)C(F)(F)C(F)(F)C(F)(F)C(F)(F)C(F)(F)C(F)(F)C(F)(F)C(F)(F)C(F)(F)C(F)F`, for which the AC50 was 29.1 µM (active) and the result was inactive.
In the case of `O=C(CC(=O)C(F)(F)C(F)(F)F)C(F)(F)F`, the result was inactive.
For the molecule `COC(=O)CCC(F)(F)C(F)(F)C(F)(F)C(F)(F)F`, the outcome was inactive.
Same read-out and setting: to `C=CC(F)(F)C(F)(F)C(F)(F)C(F)(F)C(F)(F)C(F)(F)C(F)(F)C(F)(F)F` belongs “inactive”; to `C=CC(=O)OCC(F)(F)C(F)(F)C(F)(F)C(F)(F)C(F)(F)C(F)(F)C(F)(F)F`, “inactive”.
Turning to `CC(=O)Nc1ccc(N=Nc2cc(C)ccc2O)cc1`, the concentration at half-maximal activity (AC50) was 20 µM (active).
With `C=C(C)C(=O)OCC(F)(F)C(F)(F)C(F)(F)F`, the outcome was inactive.
With `O=C(O)C(F)(F)C(F)(F)C(F)(F)C(F)(F)C(F)(F)C(F)(F)C(F)(F)C(F)(F)Cl`, the result was inactive and the AC50 is 49.9 µM (active).
`O=S(=O)(O)C(F)(F)C(F)(F)C(F)(F)C(F)(F)C(F)(F)C(F)(F)C(F)(F)F`: the result was inactive.
The same measure, in the same setting: in the case of `FC(F)(F)C(F)(F)C(F)(F)C(F)(F)C(F)(F)C(F)(F)CCS` it was “inactive”; in that of `FC(F)(F)C(F)(F)C(F)(F)C(F)(F)C(F)(F)C(F)(F)C(F)(F)C(F)(F)F`, “inactive”; in that of `CCCCCCCOC(=O)c1ccccc1C(=O)OCCCCCCC`, “inactive”.
As for `CS(C)(=O)=O`, the outcome was inactive.
On the same count and under the same terms, in the case of `OCCCC(F)(F)C(F)(F)C(F)(F)F` it was “inactive”; in that of `OCC(F)(F)C(F)(F)C(F)(F)C(F)F`, “inactive”.
With `Nc1ccc([N+](=O)[O-])cc1O`, the outcome was inactive.
With `O=C(O)C(F)(F)C(F)(F)C(F)(F)C(F)(F)C(F)(F)C(F)(F)C(F)(F)C(F)(F)C(F)(F)C(F)(F)C(F)(F)C(F)(F)F`, the outcome was inactive and the half-maximal activity concentration (AC50) is 9.18 µM (active).
As to `Oc1ccc(Nc2ccccc2)cc1`, the AC50 is 0.547 µM (active).
Turning to `O=C(Cl)C(F)(F)C(F)(F)C(F)(F)C(F)(F)C(F)(F)C(F)(F)C(F)(F)C(F)(F)F`, the result was inactive; the concentration at half-maximal activity (AC50) was 42.9 µM (active) and 30 µM (active).
Turning to `FC(F)(F)C(F)(F)C(F)(F)C(F)(F)CCI`, the result was inactive and the AC50 is 10.6 µM (active).
On to `O=C(O)C(F)(F)C(F)(F)C(F)(F)C(F)(F)F`, for which the outcome was inactive.
Turning to `O=C(O)C(F)(F)C(F)(F)F`, the result was inactive.
For `FC(F)(F)C(F)(F)CNCC(F)(F)C(F)(F)F`, the outcome was inactive.
For the molecule `OCC(F)(F)C(F)(F)C(F)(F)C(F)(F)C(F)(F)C(F)F`, the outcome was inactive.
The same measure, in the same setting: in the case of `CCO[Si](CCC(F)(F)C(F)(F)C(F)(F)C(F)(F)C(F)(F)C(F)(F)F)(OCC)OCC` it was “inactive”.
Regarding `O[Si](c1ccccc1)(c1ccccc1)c1ccccc1`, the concentration at half-maximal activity (AC50) was 30.1 µM (active).
Regarding `O=C(O)C(F)(F)C(F)(F)C(F)(F)C(F)(F)C(F)(F)C(F)(F)C(F)(F)C(F)(F)C(F)(F)C(F)(F)C(F)(F)C(F)(F)C(F)(F)F`, the result was inactive and the concentration at half-maximal activity (AC50) was 1.32 µM (active).
As for `O=C(O)C(F)(OC(F)(F)C(F)(OC(F)(F)C(F)(OC(F)(F)C(F)(F)C(F)(F)F)C(F)(F)F)C(F)(F)F)C(F)(F)F` (stereo not given), the outcome was inactive.
Take `CCCCCCCCCCCCCCCC[N+](C)(C)Cc1ccccc1`: the AC50 was 6.55 µM (active).
With `Cc1ccc(S(=O)(=O)OCC(F)(F)C(F)(F)C(F)(F)C(F)(F)C(F)(F)C(F)F)cc1`, the result was inactive.
`CC(CCl)OP(=O)(OC(C)CCl)OC(C)CCl` (stereo not given): the outcome was inactive.

Values taken from PubChem BioAssay (EPA / NIEHS).
